Test [1] is described as follows: Nuclear factor erythroid 2-related factor 2/antioxidant responsive element (Nrf2/ARE) small molecule agonists: qHTS cell viability counter screen in human keratinocytes (AID 1919968; active = well fitted curve in the direction sought with a large enough effect in the repeat runs; an effect the other way counts as inactive or inconclusive; also: nearly all actives have a fitted effect of over 55% in size). A digest of the protocol: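 Seed 1,500 KeratinoSens cells per well, then incubate 5 h at 37 C/5% CO2. Add compounds in DMSO and incubate 23 h. Add CellTiter-Fluor, wait 1 h and read fluorescence.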

Test [2] is described as follows: Nuclear factor erythroid 2-related factor 2/antioxidant responsive element (Nrf2/ARE) small molecule agonists: luciferase reporter gene qHTS assay in human keratinocytes (AID 1919969; also: nearly all actives have a fitted effect of over 35% in size; also: potency is read from the fitted curve at half-maximal effect). (In general: In a reporter assay the amount or activity of a reporter protein is the signal.)
For test [3], the target named is Gonadotropin-releasing hormone receptor (Homo sapiens) (UniProt P30968). The experiment in a line: Human gonadotropin-releasing hormone receptor (GnRHR) small molecule agonists, calcium flux assay in GnRHR-HEK293 cells (AID 1920063). Also: nearly all actives have a fitted effect of over 35% in size. Put shortly:
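Cells: HEK293 stably expressing human GnRHR. Steps: overnight (18 h) culture, 1 h calcium dye loading at 37 C, compound addition, kinetic fluorescence read at 480/540 nm. Each compound tested at 15 concentrations in triplicate.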
Background: Calcium flux is commonly read through the fluorescence of an indicator in the cells.

The target in test [4] is KiSS-1 receptor (Homo sapiens) (UniProt Q969F8). The experiment in a line: Human kisspeptin (KISS1R) small molecule agonists, calcium flux assay in KISS1R-HEK293 cells (AID 1920064; active = well fitted curve in the direction sought with a large enough effect in the repeat runs; an effect the other way counts as inactive or inconclusive). Put shortly: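 Cells plated and incubated 18 h; dye added, 1 h at 37 C; compounds in DMSO pinned in; signal read at 480/540 nm every second for 3 min. Each compound tested at 15 concentrations in triplicate.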

Test [5] in a line: G protein-coupled receptor (GPCR) small molecule agonists, calcium flux assay: HEK293 wild type cell line counter screen (AID 1920065). Put shortly: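 Counter-screen of the Tox21 10K library for non-specific calcium release: dye-loaded cells received compounds in DMSO and were monitored by kinetic fluorescence (480/540 nm, 3 min). Fifteen concentrations, run in triplicate.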
Test [6] can be described thus: p53 small molecule agonists, cell-based qHTS assay with human liver microsomes: qHTS cell viability counter screen (AID 1963579). Also: nearly all actives have a fitted effect of over 45% in size. A digest of the protocol: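 Metabolic activation used human liver microsomes and NADPH, both 0.5 mg/mL final, over 16 hours at 37 C on p53RE-bla cells (4,000/well). Cytotoxicity measured by CellTiter-Glo luminescence, 30 min at room temperature.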
(In general: qHTS replaces the single test concentration by a dilution series.)

Test [7] in a line: p53 small molecule agonists, cell-based qHTS assay with rat liver microsomes: qHTS cell viability counter screen (AID 1963580). Also: nearly all actives have a fitted effect of over 45% in size. A digest of the protocol:
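Intracellular ATP, by CellTiter-Glo luminescence, defines viability. HCT-116 p53RE-bla cells, 4,000 per well, were compound-treated in the presence of rat liver microsomes and NADPH for 16 h at 37 C.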

Test [8] is described as follows: p53 small molecule agonists, cell-based qHTS assay: qHTS cell viability counter screen (AID 1963581). Also: nearly all actives have a fitted effect of over 45% in size. A digest of the protocol:
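Cells: HCT-116 with p53 response element-driven beta-lactamase. Treatment: 16 h, 37 C, compounds in DMSO. Read: CellTiter-Glo luminescence after 30 min RT.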

The target in test [9] is 5-hydroxytryptamine receptor 2A (Homo sapiens) (UniProt P28223). Kind of test: 5-hydroxytryptamine receptor 2A (HTR2A) small molecule antagonists, cell-based qHTS assay (AID 1963586). Also: nearly all actives have a fitted effect of over 45% in size. Put shortly: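 Antagonist-mode intracellular calcium assay: DOI (4 nM) added after 5 min compound pre-incubation at room temperature to dye-loaded HTR2A-CHO cells. Fluorescence followed for 3 min, sampled every second.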

The target is the same in test [10]. The experiment in a line: 5-hydroxytryptamine receptor 2A (HTR2A) small molecule agonists, cell-based qHTS assay (AID 1963587). Also: nearly all actives have a fitted effect of over 30% in size. A digest of the protocol:
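Kinetic calcium-flux fluorescence (2 min, 1 sec intervals) after compound addition in agonist mode. HTR2A-CHO cells were cultured 18 h, then dye-loaded 1 h at 37 C.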

Test [11] concerns the target Muscarinic acetylcholine receptor M1 (Homo sapiens) (UniProt P11229). Kind of test: Cholinergic receptor muscarinic 1 (CHRM1) small molecule antagonists, cell-based qHTS assay (AID 1963588). Also: nearly all actives have a fitted effect of over 40% in size. A digest of the protocol: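 CHRM1-CHO calcium-flux assay, antagonist mode. Cells were seeded 18 h, dye-loaded 1 h at 37 C and given compound for 5 min at RT, then acetylcholine was added at 50nM. FDSS fluorescence was read 3 min; 15 concentrations, three runs.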

Test [12] has the same target. Kind of test: Cholinergic receptor muscarinic 1 (CHRM1) small molecule agonists, cell-based qHTS assay (AID 1963589). Also: nearly all actives have a fitted effect of over 35% in size. A digest of the protocol: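 Agonist-mode qHTS in CHO cells stably carrying human muscarinic M1. Intracellular calcium is tracked by fluorescence every second after compound transfer; each compound runs at 15 concentrations in three independent runs.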

Test [13] can be described thus: cAMP Responsive Elements (CRE) small molecule agonists, cell-based qHTS assay (AID 1963590). A digest of the protocol:
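Agonist mode qHTS in CRE-bla HEK 293T cells: compounds dosed from DMSO for 3 h at 37 C/5% CO2, followed by LiveBLAzer B/G FRET substrate for 2 h at room temperature.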

Test [14] can be described thus: cAMP Responsive Elements (CRE) small molecule antagonists, cell-based qHTS assay (AID 1963591; active = well fitted inhibition curve with a large enough effect in the signal ratio in the repeat runs, not every such curve was filed as active; the % refers to the signal ratio). Put shortly: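 Antagonist mode: test compounds are co-incubated with the adenylyl cyclase activator NKH477 (0.25 uM final) on CRE-bla HEK293T cells for 3 h at 37 °C, followed by LiveBLAzer substrate loading.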
The target of test [15] is Beta-2 adrenergic receptor (Homo sapiens) (UniProt P07550). The experiment in a line: Adrenergic beta2 receptor (ADRB2) small molecule antagonists, cell-based qHTS assay (AID 1963592). Also: series mostly up to about 92 µM; nearly all actives have a fitted effect of over 50% in size. Put shortly:
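Cells (CHO, stable ADRB2 overexpression) incubated 18-20hr at 37C; compounds added from DMSO; agonist mix (1nM isoproterenol, 100uM IBMX, 25uM Ro-20-1724) added; 0.5hr RT; d2-cAMP and anti-cAMP-cryptate added; 1hr RT; 665/615 nm read.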

In test [16] the target is D(2) dopamine receptor (Homo sapiens) (UniProt P14416). Kind of test: Dopamine D2 receptor (DRD2) small molecule agonists, cell-based qHTS assay (AID 1963594). Also: nearly all actives have a fitted effect of over 35% in size. A digest of the protocol:
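cAMP accumulation in DRD2-HEK293 cells measured by HTRF after 1 h detection; compounds added 10 min before NKH477 (200nM […]) forskolin-analogue stimulation, 30 min at room temperature, with Ro20-1724 present at 0.1 mM final.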

Test [17] has the same target. The experiment in a line: Dopamine D2 receptor (DRD2) small molecule antagonists, cell-based qHTS assay (AID 1963595; active = well fitted inhibition curve with a large enough effect in the signal ratio in the repeat runs, with a control signal flat; the % refers to the signal ratio). A digest of the protocol:
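Stable D2 receptor HEK293 line, 24 h after seeding. Compound preincubated 10 min, then quinpirole (12 nM) with forskolin analogue NKH477 (200 nM), 30 min, room temperature. Detection by time-resolved FRET of cAMP.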

For test [18], the target named is Beta-2 adrenergic receptor (Homo sapiens) (UniProt P07550). Kind of test: Adrenergic beta2 receptor (ADRB2) small molecule agonists, cell-based qHTS assay (AID 1963593).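 Also: CHO cells stably overexpressing human ADRB2.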 A digest of the protocol:
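CHO cells stably over-expressing ADRB2 were plated overnight at 37C, then dosed with compounds plus a stimulation mix containing 100uM IBMX and 25uM Ro-20-1724 for 0.5hr at room temperature. cAMP was measured by HTRF competition, 1hr.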

Our source for the Potency values is PubChem BioAssay (Tox21).

Unmarked numbers belong to inactive results. Inconclusive results are not listed. The source made the active and inactive calls. Unless noted, calls follow the shape of the full dose curve.

Sequence of Beta-2 adrenergic receptor (Homo sapiens) (P07550 whole entry, looked up): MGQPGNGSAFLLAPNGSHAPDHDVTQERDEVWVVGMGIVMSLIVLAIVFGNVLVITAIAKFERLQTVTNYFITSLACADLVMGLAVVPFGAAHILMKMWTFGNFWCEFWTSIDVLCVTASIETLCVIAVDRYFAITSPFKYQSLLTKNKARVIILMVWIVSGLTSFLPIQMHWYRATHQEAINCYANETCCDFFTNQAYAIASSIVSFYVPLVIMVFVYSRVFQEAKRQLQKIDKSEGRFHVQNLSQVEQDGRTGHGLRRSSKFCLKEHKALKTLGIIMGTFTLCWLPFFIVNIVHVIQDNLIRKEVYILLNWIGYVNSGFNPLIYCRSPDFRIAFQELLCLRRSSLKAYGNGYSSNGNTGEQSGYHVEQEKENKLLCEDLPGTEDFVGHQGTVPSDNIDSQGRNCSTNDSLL
Sequence of Muscarinic acetylcholine receptor M1 (Homo sapiens) (P11229 whole entry, looked up): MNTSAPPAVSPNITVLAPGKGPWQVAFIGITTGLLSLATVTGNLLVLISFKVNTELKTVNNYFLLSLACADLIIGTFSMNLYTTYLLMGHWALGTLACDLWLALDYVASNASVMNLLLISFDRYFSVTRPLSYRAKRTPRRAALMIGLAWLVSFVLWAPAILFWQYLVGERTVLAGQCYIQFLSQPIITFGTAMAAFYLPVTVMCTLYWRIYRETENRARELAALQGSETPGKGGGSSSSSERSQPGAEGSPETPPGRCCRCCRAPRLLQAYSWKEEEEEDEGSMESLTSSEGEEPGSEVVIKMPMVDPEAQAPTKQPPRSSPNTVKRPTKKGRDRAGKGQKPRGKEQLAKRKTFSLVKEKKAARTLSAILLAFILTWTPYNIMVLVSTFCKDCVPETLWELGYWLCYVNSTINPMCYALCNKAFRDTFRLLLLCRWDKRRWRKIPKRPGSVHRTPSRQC
Sequence of Gonadotropin-releasing hormone receptor (Homo sapiens) (P30968 whole entry, looked up): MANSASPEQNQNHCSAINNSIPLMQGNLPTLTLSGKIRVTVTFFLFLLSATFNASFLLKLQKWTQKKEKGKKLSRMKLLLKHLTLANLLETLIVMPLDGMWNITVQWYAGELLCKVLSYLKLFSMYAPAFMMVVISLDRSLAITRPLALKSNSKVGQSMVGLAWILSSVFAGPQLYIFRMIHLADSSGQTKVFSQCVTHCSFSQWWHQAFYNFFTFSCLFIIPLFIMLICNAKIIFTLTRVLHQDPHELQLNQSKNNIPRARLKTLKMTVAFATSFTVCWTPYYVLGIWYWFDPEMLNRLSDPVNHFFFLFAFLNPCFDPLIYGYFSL
Sequence of D(2) dopamine receptor (Homo sapiens) (P14416 whole entry, looked up): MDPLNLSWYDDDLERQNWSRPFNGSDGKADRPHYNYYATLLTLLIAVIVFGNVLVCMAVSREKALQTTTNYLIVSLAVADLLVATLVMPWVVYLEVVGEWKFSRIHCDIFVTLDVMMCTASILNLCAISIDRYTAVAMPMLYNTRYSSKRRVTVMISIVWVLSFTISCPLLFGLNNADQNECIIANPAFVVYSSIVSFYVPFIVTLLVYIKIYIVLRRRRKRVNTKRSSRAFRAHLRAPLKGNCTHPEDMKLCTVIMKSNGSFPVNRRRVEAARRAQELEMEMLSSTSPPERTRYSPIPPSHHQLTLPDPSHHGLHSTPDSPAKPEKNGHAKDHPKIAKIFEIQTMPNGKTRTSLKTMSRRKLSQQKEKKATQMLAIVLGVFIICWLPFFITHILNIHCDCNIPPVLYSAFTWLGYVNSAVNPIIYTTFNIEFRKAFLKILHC
Sequence of KiSS-1 receptor (Homo sapiens) (Q969F8 whole entry, looked up): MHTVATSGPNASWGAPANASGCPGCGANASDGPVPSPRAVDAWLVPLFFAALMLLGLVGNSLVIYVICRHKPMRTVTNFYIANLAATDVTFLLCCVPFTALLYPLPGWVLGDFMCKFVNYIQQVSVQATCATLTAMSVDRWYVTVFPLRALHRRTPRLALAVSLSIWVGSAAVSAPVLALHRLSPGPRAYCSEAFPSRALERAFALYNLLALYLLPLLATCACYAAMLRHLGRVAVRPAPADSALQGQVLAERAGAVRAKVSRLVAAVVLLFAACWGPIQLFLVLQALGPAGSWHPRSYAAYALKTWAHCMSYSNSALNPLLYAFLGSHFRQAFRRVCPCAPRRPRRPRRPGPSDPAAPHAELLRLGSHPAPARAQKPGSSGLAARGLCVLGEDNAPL
Sequence of 5-hydroxytryptamine receptor 2A (Homo sapiens) (P28223 whole entry, looked up): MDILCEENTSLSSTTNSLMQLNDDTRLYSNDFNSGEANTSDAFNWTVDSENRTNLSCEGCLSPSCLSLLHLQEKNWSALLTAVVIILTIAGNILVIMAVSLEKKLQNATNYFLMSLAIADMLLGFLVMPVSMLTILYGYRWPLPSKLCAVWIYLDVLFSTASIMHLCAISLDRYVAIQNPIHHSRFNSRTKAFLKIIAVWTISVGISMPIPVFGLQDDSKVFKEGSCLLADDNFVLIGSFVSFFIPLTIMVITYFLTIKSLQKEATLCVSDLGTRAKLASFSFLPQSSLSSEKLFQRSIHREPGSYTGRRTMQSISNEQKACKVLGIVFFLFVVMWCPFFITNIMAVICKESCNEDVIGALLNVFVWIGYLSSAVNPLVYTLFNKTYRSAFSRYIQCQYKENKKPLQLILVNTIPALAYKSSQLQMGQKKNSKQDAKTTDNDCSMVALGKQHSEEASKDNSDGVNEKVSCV

For `O=CC=O`, the Potency result in test [1], in test [2], in test [3], in test [4], in test [5] and in test [6] was “inactive” throughout. The Potency result in [7], in test [8], in [9], in test [10], in test [11] and in test [12] was “inactive” in each case. Also, the Potency result in [13], in [14], in test [15], in [16] and in test [17] was “inactive” each time.
With `Nc1ccc(Sc2ccc(N)cc2)cc1`, the Potency result in [1], in test [3], in [4], in [5], in [6] and in [7] was “inactive” throughout. Further, the Potency entry in [8], in [9], in test [10], in test [11], in test [12] and in test [13] was “inactive” throughout. The Potency result in test [14], in test [15] and in test [17] was “inactive” throughout. Further, in test [2], the Potency was 68.6 µM (active).
For `COc1ncc(F)c2nc(S(=O)(=O)Nc3c(F)cccc3F)nn12`, the Potency entry in test [1], in [2], in [3], in test [4], in [5] and in test [6] was “inactive” each time. Moreover, the Potency result in [7], in [8], in [9], in test [10], in test [11] and in test [12] was “inactive” in each case. For the same compound, the Potency result in test [13], in test [14], in test [15], in [18], in test [16] and in test [17] was “inactive” each time.
Regarding `CCCN`, the Potency result in test [1], in [2], in [3], in test [4], in [5] and in test [6] was “inactive” throughout. In addition, the Potency result in [7], in test [8], in [9], in test [10], in [11] and in [12] was “inactive” in each case. Besides, the Potency result in test [13], in test [15], in [18], in test [16] and in test [17] was “inactive” in each case.
Turning to `ClC(Cl)Br`, the Potency entry in [1], in test [2], in [3], in [4], in [5] and in test [6] was “inactive” each time. For the same compound, the Potency entry in test [7], in test [8], in [9], in test [10], in test [11] and in [12] was “inactive” in each case. The Potency result in test [13], in [14], in test [15], in test [18], in test [16] and in [17] was “inactive” in each case.
As for `C=C(C)C(=O)OCCCCOC(=O)C(=C)C`, the Potency entry in test [1], in test [2], in test [3], in [4], in test [5] and in [6] was “inactive” throughout. Also, the Potency result in [7], in test [8], in test [9], in test [10], in [11] and in test [12] was “inactive” in each case. The Potency result in test [13], in test [14], in test [15], in test [18], in test [16] and in [17] was “inactive” throughout.
Turning to `C/C=C/C=O`, the Potency entry in test [1], in test [3], in test [4], in test [5], in [6] and in test [7] was “inactive” each time. The Potency result in test [8], in test [9], in test [10], in test [11], in [12] and in test [13] was “inactive” throughout. Moreover, the Potency entry in [14], in [15], in [16] and in [17] was “inactive” throughout. Besides, the Potency in test [2] is 58.4 µM (active).
For the compound `Clc1cc(Cl)c(Cl)c(Cl)c1`, the Potency result in [1], in test [2], in test [3], in test [4], in test [5] and in [6] was “inactive” throughout. Further, the Potency entry in [7], in [8], in [9], in test [10], in [11] and in test [12] was “inactive” throughout. Besides, the Potency result in test [13], in test [14], in [15], in [16] and in [17] was “inactive” each time.
